Outcome and AC50 data for 40 compounds are collected here from PubChem BioAssay (EPA / NIEHS).

Active and inactive are the calls of the source. Rule for the calls: active = hit-call score of the fitted dose curve at least 0.9, where 1 is the maximum; inactive = score below 0.9.

As usually defined, the AC50 is the midpoint of the concentration-response curve, whichever way the signal moves.

Read-out in the assay: ABC Transporter (ABCC3), ABCC3 (gene 8714)
The experiment in a line: LTEA_HepaRG_ABCC3: Life Technologies and Expression Analysis (LTEA) Assay for ABC Transporter (ABCC3) using HepaRG (AID 2283462). As to conditions: mRNA level, 48 h; actives raise or lower the signal. The method, then:
LTEA_HepaRG is a cell based, multiplexed-readout assay that uses HepaRG, a human liver cell line, with measurements taken at 48 hours after chemical dosing on a 96-well plate.LTEA_HepaRG_ABCC3 is one of 102 assay component(s) measured in the LTEA HepaRG cell culture assay. It is a marker of NR mediated transport.Data from the assay component LTEA_HepaRG_ABCC3 was analyzed into 1 endpoint. This assay endpoint, LTEA_HepaRG_ABCC3, was analyzed with bidirectional fitting relative to DMSO as the negative control and baseline of activity. Using a type of inducible reporter, measures of mRNA induction for gain or loss-of-signal activity can be used to understand regulation of transcription factor activity. To generalize the intended target to other relatable targets, this assay endpoint is annotated to the transporter intended target family, where the subfamily is ABC transporter.
A total of 1060 chemcials from the ToxCast library were tested in eight-point concentration-response experiments. Cell culture and cytotoxicity assays were conducted at Thermo Fisher Scientific's Custom Services facility (Madison, WI). A single lot of human HepaRG cells (Thermo Fisher Scientific, Frederick, MD) was used for the cell culture experiments. 96-well format collagen type I coated plates of human HepaRG cells were prepared using established methods. Briefly, cryopreserved HepaRG cells were thawed, plated at a density of approximately 100,000 cells/well in HepaRG Thaw, Plate, and General Purpose media (HPRG770, Thermo Fisher Scientific), and incubated for 48 hours. 0.5% DMSO was selected as vehicle control to balance the requisite need of DMSO in HepaRG cultures to maintain differentiation (for example, baseline metabolism, proportions of hepatocytes vs. cholangiocytes), while enabling further hepatic receptor pathway activation (for example, PXR and CAR) in response to chemical exposure. 48 hours after plating, the culture medium was replaced with HepaRG Serum-Free Incudtion Media. Cells were exposed to each test chemical in duplicate and maintained in CO2 incubators for another 48 hours. Chemical plates were thawed to room temperature and 200x concentrations of treatment groups were prepared. 8-point conentration-reponse curves were made with the highest exposure at 100 uM, followed by half-log dilutions, all in 0.5% DMSO. Each test plate contained variouse controls, induction positive controls (1mM phenobarbital), cytotoxicity positive controls ([…] aflatoxin B1), vehicle controls (0.5% DMSO), and total lysis controls (0.5% DMSO). Cell morphology images were taken using an Essen IncuCyte FLR automated microscope, with six 96-well plates imaged in about 24 minutes. Images were captured and exported and JPEG files. Spent culture media was transfered to black-well plates for the LDH assay, and remaining media was sorted at -80 C for later use. Cells were treated with RLT buffer and frozen until shipped for gene expression analysis. Total RNA was isolated from the cell suspension in 75 uL of Buffer RLT (Qiagen, Germantown, MD 20874) by Quintiles/Expression Analysis (Durham, NC) using a custom isolation procedure. Total RNA from each plate well was transferred to a preamplification plate. Fluidigm's 96.96 Dynamic ArrayTM (Fluidigm, Amsterdam, the Netherlands) technology was used for gene expression analyses by quantitative reverse transcription polymerase chain reaction (qRT-PCR, performed by Quintiles/Expression Analysis, Durham, NC)89. Standard TaqManTM Assays (Applied Biosystems/ThermoFisher Scientific, Foster City, CA) were used to assess the expression of 93 genes selected based on their selectivity and sensitivity to important hepatic receptors known to be modulated by environmental chemicals; importance in human hepatocyte functionality; and hepatotoxicity. […]
Turning to `Oc1cc(Cl)ccc1Oc1ccc(Cl)cc1Cl`, the compound was classed as inactive.
On the same count and under the same terms, with `OCCOc1ccccc1` the entry was “inactive”; with `CCCN(CCC)c1c([N+](=O)[O-])cc(C(F)(F)F)cc1[N+](=O)[O-]`, “inactive”.
On the same count and under the same terms, with `CC1(C)C(C=C(Cl)Cl)C1C(=O)OC(C#N)c1ccc(F)c(Oc2ccccc2)c1` (stereo not given) the entry was “inactive”; with `C[C@H]1[C@H](c2ccc(Cl)cc2)SC(=O)N1C(=O)NC1CCCCC1`, “inactive”; with `CN1CSC(=S)N(C)C1`, “inactive”.
Still for that read-out and setting: with `O=C1c2ccccc2C(=O)N1SC(Cl)(Cl)Cl` the entry was “inactive”; with `CCc1ccc(C(=O)NN(C(=O)c2cc(C)cc(C)c2)C(C)(C)C)cc1`, “inactive”; with `Cc1[nH]c(=O)n(C(C)(C)C)c(=O)c1Cl`, “inactive”.
As for `O=C(NC(=O)c1c(F)cccc1F)Nc1ccc(OC(F)(F)C(F)OC(F)(F)F)c(Cl)c1` (stereo not given), the outcome was inactive.
Same read-out and setting: with `O=[N+]([O-])/N=C1\NCCN1Cc1ccc(Cl)nc1` the entry was “inactive”.
The same measure, in the same setting: with `CNC(=O)/C=C(\C)OP(=O)(OC)OC` the entry was “inactive”; with `CCCN(CCOc1c(Cl)cc(Cl)cc1Cl)C(=O)n1ccnc1`, “inactive”.
For `O=C(Nc1ccccc1)Nc1cnns1`, the half-maximal activity concentration (AC50) was 78.6 µM (active).
Regarding `CC(C)N(C(=O)COc1nnc(C(F)(F)F)s1)c1ccc(F)cc1`, the outcome was inactive.
Same read-out and setting: with `O=S1OCC2C(CO1)C1(Cl)C(Cl)=C(Cl)C2(Cl)C1(Cl)Cl` (stereo not given) the entry was “inactive”; with `COc1nn(CSP(=S)(OC)OC)c(=O)s1`, “inactive”.
Same read-out and setting: with `O=C(O)C(F)(F)C(F)(F)C(F)(F)C(F)(F)C(F)(F)C(F)(F)C(F)(F)F` the entry was “inactive”; with `CNC(=O)CSP(=S)(OC)OC`, “inactive”; with `C#CCN1C(=O)COc2cc(F)c(N3C(=O)C4=C(CCCC4)C3=O)cc21`, “inactive”.
On the same count and under the same terms, with `COP(=S)(OC)Oc1ccc(SC)c(C)c1` the entry was “inactive”; with `CCC(C)Nc1c([N+](=O)[O-])cc(C(C)(C)C)cc1[N+](=O)[O-]` (stereo not given), “inactive”; with `CNC(=O)Oc1ccccc1OC(C)C`, “inactive”.
Consider `CC[C@H](C)[C@H]1O[C@]2(C=C[C@@H]1C)C[C@@H]1C[C@@H](C/C=C(\C)[C@@H](O[C@H]3C[C@H](OC)[C@@H](O[C@H]4C[C@H](OC)[C@@H](O)[C@H](C)O4)[C@H](C)O3)[C@@H](C)/C=C/C=C3\CO[C@@H]4[C@H](O)C(C)=C[C@@H](C(=O)O1)[C@]34O)O2` (tested in a mixture with another compound), for which the half-maximal activity concentration (AC50) is 46.5 µM (active).
For the compound `COP(=S)(OC)Oc1ccc([N+](=O)[O-])cc1`, the compound was called inactive.
For the compound `COP(=O)(OC)OC=C(Cl)Cl`, the compound was called inactive.
For the compound `Clc1ccccc1-c1nnc(-c2ccccc2Cl)nn1`, the result was inactive.
Still for that read-out and setting: with `O=C(O)COc1ccc(Cl)cc1Cl` the entry was “inactive”; with `Oc1ccc(Cl)cc1Cc1ccccc1`, “inactive”; with `CC(C)OC(=O)Nc1cccc(Cl)c1`, “inactive”.
Consider `O=C(O)CCCOc1ccc(Cl)cc1Cl`, for which the compound was called inactive.
With `CCC(C)(NC(=O)c1cc(Cl)c(C)c(Cl)c1)C(=O)CCl` (stereo not given), the half-maximal activity concentration (AC50) was 65.3 µM (active).
Turning to `N#CN`, the compound was called inactive.
As to `CCC(C)(C)C(=O)OC1=C(c2ccc(Cl)cc2Cl)C(=O)OC12CCCCC2`, the compound was classed as inactive.
Consider `CCOC1Oc2ccc(OS(C)(=O)=O)cc2C1(C)C` (stereo not given), for which the half-maximal activity concentration (AC50) was 66.7 µM (active).
`CCN(CC)C(=O)SCc1ccc(Cl)cc1`: the compound was classed as inactive.
Take `CNC(=O)Oc1cccc(N=CN(C)C)c1`: the call was inactive.
The same measure, in the same setting: with `N#Cc1c(Cl)c(Cl)c(Cl)c(C#N)c1Cl` the entry was “inactive”; with `CC1(c2ccc(Oc3ccccc3)cc2)OC(=O)N(Nc2ccccc2)C1=O` (stereo not given), “inactive”; with `CC(C)(C)C(O)C(Oc1ccc(Cl)cc1)n1cncn1` (stereo not given), “inactive”.
